# In the library only some 5.5% were active in any assay of this set; here they are far more common.
# ELG1 DNA repair = blocks ELG1-dependent DNA repair in HEK293T cells. HEK293T ELG1-luciferase reporter, luminescence, 16 h; DNA damage induced by 5-fluorouridine. Potency, µM (highest dose often 46.1 µM), hits mostly inhibitors. 330,000 compounds, 2.3% hits. AID 504467; note: nearly all actives have a fitted effect of over 55% in size
#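 HEK293T cells expressing luciferase-tagged ELG1 (2,000/well) received 5-Fluorouridine plus compound or DMSO for 16 hr at 37 °C. Luciferase was read by ONE-Glo luminescence after 30 min at room temperature.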
# Giardia kill = Giardia lamblia killing. AID 540267. Giardia lamblia trophozoite viability. activity change, % at 7.66 µM, hits read low. 340,000 compounds, 0.15% hits; in the data active = activity change below about -80%; inconclusive = between about -30% and that limit;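 note: parasites exposed to compound for two days anaerobically before the ATP read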
#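 Giardia trophozoites, 100 cells per well, were exposed to compounds for 48 hrs at 37 deg C under anaerobic conditions; viability was then read as ATP content by bioluminescence after 15-30 min at room temperature.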
# Sfp inh = blocks B. subtilis Sfp PPTase activity; Q9F4F7; Biochemical Sfp PPTase activity, qHTS; Potency, µM, most hits filed as inhibitors; 310,000 compounds, 3.5% hits; AID 1490;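 note: the enzyme is Sfp with the accession as filed and its product quenches rhodamine fluorescence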
#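 After 15 min at room temperature with compound, 15 nM Sfp received 5 uM rhodamine-CoA plus 12.5 uM BHQ-2-ybbR (50 mM Hepes pH 7.6, 10 mM MgCl2). Rate came from the fluorescence difference over 30 min, ex 525/em 598 nm.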
# Coupling enz = coupling enzyme interference in Giardia aldolase counter-screen. coupling enzyme system counterscreen, AmpLite Red fluorescence. activity change, negative = inhibition, % at 58.2 µM, hits read low. 290,000 compounds, 0.67% hits. AID 2472; in the data active = activity change below about -30%
#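 Compounds tested against the coupling enzymes alone at 57.5 uM final; readout was AmpLite Red fluorescence (525/598 nm) after 20 min at RT.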
# Numbers stand for hits; - = inactive; ? = inconclusive; . = no result shown. Unless noted, calls come from the whole dose curve; as a rule, active = well fitted curve in the direction sought with a large enough effect; inconclusive = small, poorly fitted or top-dose-only effect, or another doubt; inactive = no such curve, though single readings can be large; an effect the other way counts as inactive or inconclusive.
SMILES,ELG1 DNA repair,Giardia kill,Sfp inh,Coupling enz
Cc1ccc(CC2CC(=O)N(Cc3ccco3)C2=O)cc1 (stereo not given),-,-,35.5µM,-
Nc1nc(-c2ccccc2)c(N=Nc2ccc(Cl)cc2)s1,-,-,25µM,-
O=[N+]([O-])c1ccc(O)c(Nc2ncnc3ccc(Br)cc23)c1,13µM,-,-,-
Cn1c(N2CCN(c3ccccn3)CC2)nc2c1c(=O)n(Cc1ccc(Cl)cc1)c(=O)n2C,16.4µM,-,-,-
CCCCSCCCNC(=O)c1ccc(CS(=O)(=O)c2ccc(OC)cc2)o1,-,-,-,-
O=C(CN1CCN(Cc2ccc3c(c2)OCO3)CC1)Nc1ccc2c(c1)OCO2,?,-,-,-
CSCC[C@H](NC(=O)N1CCn2c1nc1ccccc12)C(=O)NC1CC1,-,-,-,-
O=C(O)c1cc([N+](=O)[O-])ccc1NCc1ccccn1,?,-,.,.
CN(CC(=O)Nc1ccccc1Br)C(=O)CCSc1ccc(F)cc1,-,-,.,.
CSc1nnc2c3c4c(sc3nc(-n3nc(C)cc3C)n12)COC(C)(C)C4,13µM,-,-,-
CCCCc1nc2c(c3c1C[C@H](C)OC3)CN(C(=O)Nc1cccc(C#N)c1)CC2,.,.,-,-
Cc1c(C(=O)c2ccc(N(C)C)cc2)c2ccccn2c1CCC#N,-,-,-,-
CC(C)(C)OC(=O)N(CCc1ccccc1)Cc1cccc(OCc2cccc(NC(=O)C3CCCC3)c2)c1,.,-,.,.
Cc1nc2ccccc2c2oc(C(=O)Nc3ccc(C(C)C)cc3)cc12,23µM,-,-,-
CN1C(=O)/C(=C/c2ccccc2OCc2cccc(F)c2)N(C)C1=S,-,-,-,-37.0
COC(=O)CCC(=O)OC1(C)C(=O)C=C2C=C(C3CC3)N(C3CCCCC3)C=C2C1=O (stereo not given),-,-,-,-41
O=C(O)Cn1cc(C(=S)N2CCCCC2)c2ccccc21,-,-,22µM,-
COc1ccc(/C=C/C(=O)c2cccc(-n3cnnn3)c2)cc1O,-,-,-,-
COC(=O)NC/C=C\c1nc(CCCO)co1,.,.,-,-
CCN(CC)S(=O)(=O)c1cccc(-c2nnc(SC(C)C(=O)NCCC3=CCCCC3)o2)c1 (stereo not given),23µM,-,-,-
CCCN1C(=O)COc2ccc(C(=O)c3ccccc3C(=O)O)cc21,-,-,-,-
CCN(Cc1cc2ccc(C)cc2[nH]c1=O)C(=O)c1ccncc1,10µM,.,-,-
CCCOC(=O)c1c(N)sc2c1CCC2,-,-,50µM,-
Cc1n[nH]c(=S)n(/N=C/c2cccc([N+](=O)[O-])c2)c1=O,-,-,-,-
CCC(C)NC(=O)c1cn(CC)c2ccc(S(=O)(=O)N3CCCCCC3)cc2c1=O (stereo not given),6.5µM,-,-,-
SMILES,ELG1 DNA repair,Giardia kill,Sfp inh,Coupling enz
c1ccc2[nH]c3cc4ncnc4cc3nc2c1,?,-,-,-43
Cc1ccc(CSc2nnc(SCC(=O)N/N=C/C=C/c3ccccc3[N+](=O)[O-])s2)cc1,?,-,-,-
Cc1cccc(N2CCN(C(=O)c3ccc(N4CCCC4=O)cc3)CC2)c1C,18µM,-,-,-
CN(CC(=O)Nc1ccccc1C(F)(F)F)C(=O)C1CCN(S(=O)(=O)c2ccc3c(c2)OCCO3)CC1,-,-,.,.
c1nc(N2CCC3(CC2)OCCO3)c2c3c(sc2n1)CCCC3,-,-,-,-
O=C(NCc1cccnc1)/C(=C\c1ccc(-c2cccc(Cl)c2)o1)S(=O)(=O)c1ccccc1,16µM,-,-,-
Cc1cc(C)c2nc(N3CCC(C(=O)N4CCN(C(=O)c5ccco5)CC4)CC3)sc2c1,16µM,-,-,-
N[C@]1(C(=O)O)CCc2cc(P(=O)(O)O)ccc21,.,.,-,-
Cc1ccc(N/N=C/c2c(C)c(C#N)c(=O)n(C)c2O)cc1C,-,-,13µM,-58
COc1cc(C(=S)N2CCOCC2)cc(Br)c1OS(=O)(=O)c1ccccc1,16µM,-,-,-
O=c1ccc2c(o1)/C(=C/C=C(Cl)Cl)CCC2,?,-,40µM,-
COc1cc(C2CC(=O)n3c(nc4ccccc43)S2)cc(OC)c1OC (stereo not given),-,.,-,-
Cc1ccccc1CSc1nnc(-c2ccco2)n1Cc1ccco1,-,-,-,-

# Source: PubChem (National Center for Advancing Translational Sciences (NCATS))
